Laboratory results: PubChem BioAssay AID1159537 (DiRusso Lab, Biochemistry Department, University of Nebraska, 2015)
About 370 (0.84%) of roughly 44,000 compounds were called active. How the calls were made is not given here. The list comes from a sample in which actives are over-represented; it also holds similar structures and randomly drawn compounds.

Experiment: inducers of TAG accumulation in Chlamydomonas, primary screen, qHTS, Chlamydomonas reinhardtii (AID 1159537);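 further: hits raise Nile Red signal meaning more stored TAG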
Settings: Nile Red fluorescence, 72 h

| Structure (SMILES) | outcome |
| --- | --- |
| O=c1cccc2n1CC1CC2CN(c2nc(N3CCOCC3)nc(N3CCOCC3)n2)C1 (stereo not given) | inactive |
| O=C(Nc1cccc(OC(=O)N2CCCCC2)c1)N1CCOCC1 | inactive |
| CN1CCN(Cc2cc(Br)cs2)CC1 | inactive [screened at 10 µM (by protocol)] |
| CCN(CC)CCNc1ccc([N+](=O)[O-])c2cccnc12 | inactive [screened at 10 µM (by protocol)] |
| Nc1ccc(-c2ccc(N)c(N)c2)cc1N | inactive [screened at 10 µM (by protocol)] |
| CCC1(c2ccccc2)C(=O)NC(=O)N(C)C1=O (stereo not given) | inactive |
| Cc1ccc(C)c(N2CCN(Cc3ccc([N+](=O)[O-])cc3)CC2)c1 | active |
| COc1ccccc1N1CCN(Cc2cccc([N+](=O)[O-])c2)CC1 | inactive |
| CN1CCCN(CC2=CC[C@H]3C[C@@H]2C3(C)C)CC1 | active [screened at 10 µM (by protocol)] |
| O=[N+]([O-])c1ccc(CN2CCN(c3cccc(Cl)c3)CC2)cc1 | inactive |
| Cc1cccc(OCC(=O)N2CCN(Cc3ccccc3)CC2)c1C | inactive [screened at 10 µM (by protocol)] |
| CCN(CC)CC#CCOc1ccccc1 | active [screened at 10 µM (by protocol)] |
| CCN1CCN(CC2=CC[C@H]3C[C@@H]2C3(C)C)CC1 | inactive [screened at 10 µM (by protocol)] |
| N#CC(/C=C/c1ccccc1)N1CCOCC1 (stereo not given) | inactive |
| Fc1cccc(Cl)c1CN1CCN(c2ccccc2)CC1 | inactive |
